Among the test systems are NCI-H23 lung; NCI-H226 lung; NCI-H322M lung; HOP-62 NSCLC; NCI-H460 lung; HOP-92 NSCLC; NCI-H522 lung; A549/ATCC NSCLC; 786-0 renal; COLO 205 colon.
Experiment in all cases: NCI-60 one-dose screen, 48 h (100 = growth as untreated, 0 = no growth, -100 = all killed)
Conditions in all cases: 10 µM unless noted

Each structure is given as a SMILES string. Compounds without any hit were thinned out: in the full panel of roughly 83,000, 20% have a hit.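 Testing used 96-well plates and a 48-hour single-concentration exposure. Example: -40 means 40% of the starting cells died.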 Unmarked numbers belong to inactive results. Activity calls are given as the source filed them. The calls were made as follows: active = growth percent below 10; inactive = the rest.

For `CCCCOc1ccc(S(=O)(=O)N2CCN(c3nccc(N4CCOCC4)n3)CC2)cc1`, the growth in the test on NCI-H23 lung is 44.2%; with NCI-H226 lung, 58.3%; in the test with NCI-H322M lung, 45.1%; in the test with HOP-62 NSCLC, 88.9%; in the test on NCI-H460 lung, 16%; in the test with HOP-92 NSCLC, 14.3%. The growth with NCI-H522 lung was 81%; with A549/ATCC NSCLC, 28.9%; in the test on 786-0 renal, 39.1%; in the test on COLO 205 colon it was 77.3%.

In the case of `Cc1cc(C(=O)Nc2ccc(SC#N)cc2)c(C)o1`, the growth is 89.5% in the test on NCI-H23 lung; 77.7% in the test on NCI-H226 lung; 96.2% in the test on NCI-H322M lung; 63.9% in the test on HOP-62 NSCLC; 82.4% in the test on NCI-H460 lung; 110% in the test on HOP-92 NSCLC. The growth was 49.8% in the test on NCI-H522 lung, 82.4% in the test on A549/ATCC NSCLC, 88.2% in the test with 786-0 renal and 106% in the test on COLO 205 colon.

In the case of `COc1ccccc1N1CCN(C2=NN=C(c3cccc(Cl)c3)c3ccccc3C2)CC1`, the growth with NCI-H23 lung was 31.6%; in the test on NCI-H226 lung, 57.5%; in the test on NCI-H322M lung it was 37%; with HOP-62 NSCLC it was 34.3%; in the test with NCI-H460 lung, 1.95% (active); in the test with HOP-92 NSCLC, 46.8%. For the same molecule, the growth was -27.1% (active) in the test with NCI-H522 lung, 17.2% in the test on A549/ATCC NSCLC, 27% in the test with 786-0 renal and -38.7% (active) in the test on COLO 205 colon.

As to `N#Cc1c(-c2cccs2)cc(-c2cnccn2)nc1SCC(=O)NNC(=S)Nc1ccc(F)cc1`, the growth in the test with NCI-H23 lung is 108%; in the test on NCI-H226 lung, 117%; in the test with NCI-H322M lung it was 97.3%; in the test on HOP-62 NSCLC, 106%; with NCI-H460 lung, 105%; in the test with HOP-92 NSCLC, 112%. The growth is 95.5% in the test on NCI-H522 lung, 100% with A549/ATCC NSCLC, 99.3% in the test with 786-0 renal and 112% in the test on COLO 205 colon.

Take `C#CCOc1ccc(C(Nc2cc(Cl)ccc2Cl)c2nnnn2C2CCCCC2)cc1` (stereo not given): the growth is 88.6% with NCI-H23 lung; 85.3% in the test with NCI-H226 lung; 87.4% in the test on NCI-H322M lung; 86.4% in the test with HOP-62 NSCLC; 88.3% in the test with NCI-H460 lung; 72.7% in the test with HOP-92 NSCLC. Moreover, the growth was 69.9% with NCI-H522 lung, 80.5% with A549/ATCC NSCLC, 90% with 786-0 renal and 107% with COLO 205 colon.

With `CNC(=O)c1cc(Oc2ccc3nc(NC(=O)c4ccc(CN5CCN(C)CC5)c(C(F)(F)F)c4)sc3c2)ccn1`, the growth in the test with NCI-H23 lung is 51.8%; with NCI-H226 lung, 72.7%; in the test with NCI-H322M lung, 94.5%; in the test with HOP-62 NSCLC it was 73.5%; with NCI-H460 lung, 53.2%; with HOP-92 NSCLC, 44.1%. The growth in the test with NCI-H522 lung is 79.3%; with A549/ATCC NSCLC, 66.4%; in the test with 786-0 renal it was 22.3%; in the test with COLO 205 colon, -29.9% (active).

On to `COC[C@@]1(C)CC[C@]2(C)CC[C@]3(C)C(=CC[C@@H]4[C@@]5(C)CCCNC(C)(C)[C@@H]5CC[C@]43C)C2C1` (stereo not given in full), for which the growth with NCI-H23 lung was 75.4%; with NCI-H226 lung it was 81.3%; in the test on NCI-H322M lung it was 89.4%; with HOP-62 NSCLC, 83.9%; in the test on NCI-H460 lung, 29.8%; in the test on HOP-92 NSCLC, 73%. Moreover, the growth with NCI-H522 lung was 76.7%; with A549/ATCC NSCLC, 55.7%; in the test on 786-0 renal it was 59.1%; in the test on COLO 205 colon, 22%.

Take `COC[C@]12CC[C@@H](C)[C@H](C)[C@H]1C1=CC[C@@H]3[C@@]4(C)CCCNC(C)(C)[C@@H]4CC[C@@]3(C)[C@]1(C)CC2`: the growth in the test on NCI-H23 lung was 52.1%; with NCI-H226 lung it was 58%; with NCI-H322M lung, 64.6%; with HOP-62 NSCLC it was 40%; in the test with NCI-H460 lung, -42.3% (active); in the test with HOP-92 NSCLC, 48.3%. Also, the growth is -31.9% (active) in the test on NCI-H522 lung, 20.8% with A549/ATCC NSCLC, 21.1% in the test on 786-0 renal and -52.4% (active) with COLO 205 colon.

Consider `CCC(CC)N1C(=O)/C(=c2\sc3n(c2=O)C2C(NN=3)N(CC)C(=O)N2CC)c2ccccc21` (stereo not given), for which the growth was 7.64% (active) with NCI-H23 lung; 53.6% in the test with NCI-H226 lung; 61% in the test with NCI-H322M lung; 29.6% in the test with HOP-62 NSCLC; 4.83% (active) with NCI-H460 lung; 86.7% with HOP-92 NSCLC. Further, the growth is 20.1% in the test with NCI-H522 lung, 26% in the test with A549/ATCC NSCLC, 34.9% with 786-0 renal and -13.2% (active) in the test on COLO 205 colon.

For the molecule `CCN1C(=O)N(CC)C2SC(N/N=C/c3ccccc3F)=NC21` (stereo not given), the growth was 31.6% in the test with NCI-H23 lung; 45.1% in the test on NCI-H226 lung; 53.3% in the test on NCI-H322M lung; 30.9% in the test on HOP-62 NSCLC; 4.97% (active) with NCI-H460 lung; 8.68% (active) in the test on HOP-92 NSCLC. The growth in the test on NCI-H522 lung is -35.6% (active); with A549/ATCC NSCLC, 27.3%; in the test on 786-0 renal, 30.6%; in the test with COLO 205 colon, -47.6% (active).

On to `C=C(C)[C@@H]1CC[C@]2(C(=O)NCCCN(CCC#N)CCC#N)CC[C@]3(C)[C@H](CC[C@@H]4[C@@]5(C)CCC(=O)C(C)(C)[C@@H]5CC[C@]43C)[C@@H]12`, for which the growth in the test with NCI-H23 lung is 93.6%; in the test on NCI-H226 lung, 94%; in the test with NCI-H322M lung, 103%; in the test with HOP-62 NSCLC, 97.9%; with NCI-H460 lung, 101%; in the test with HOP-92 NSCLC, 102%. Also, the growth in the test with NCI-H522 lung was 91.6%; in the test on A549/ATCC NSCLC it was 97.3%; with 786-0 renal, 101%; in the test with COLO 205 colon it was 109%.

On to `N#Cc1ccc(S(=O)(=O)Nc2ccc(-c3cnc(N)[nH]3)cc2)cc1`, for which the growth in the test on NCI-H23 lung was 99.1%; with NCI-H226 lung it was 96.4%; in the test on NCI-H322M lung it was 97.4%; with HOP-62 NSCLC it was 105%; in the test with NCI-H460 lung, 103%; in the test with HOP-92 NSCLC it was 100%. Moreover, the growth with NCI-H522 lung was 94%; in the test on A549/ATCC NSCLC, 98.4%; in the test with 786-0 renal, 100%; in the test on COLO 205 colon it was 105%.

On to `O=C(CSc1nnc(-c2cccs2)n1-c1ccccc1)Nc1ccc(F)cc1`, for which the growth was 102% in the test on NCI-H23 lung; 98.3% in the test with NCI-H226 lung; 97% with NCI-H322M lung; 109% in the test with HOP-62 NSCLC; 103% in the test with NCI-H460 lung; 89.6% in the test on HOP-92 NSCLC. Further, the growth in the test with NCI-H522 lung is 82.4%; with A549/ATCC NSCLC it was 99.3%; in the test with 786-0 renal, 103%; in the test with COLO 205 colon it was 105%.

The values above are taken from PubChem BioAssay (NCI).
